Measurements: PubChem BioAssay (NCATS)
Values joined by “and” are separate entries in the source; they are usually repeats but may differ in a detail not shown here. Equal values may be shown once. Inconclusive results are not listed. Active and inactive are the calls of the source. Unless noted, the call rests on the fitted dose curve; in most records, active means well fitted curve in the direction sought with a large enough effect; inconclusive means small, poorly fitted or top-dose-only effect, or another doubt; inactive means no such curve, though single readings can be large; an effect the other way counts as inactive or inconclusive.

Key:
MKL-2 = experiment: qHTS assay to identify novel small-molecules to repurpose for Merkel cell carcinoma treatment (AID 1296009); settings: MCC and control cell lines, CellTiter-Glo viability, 72 h; series mostly up to 46 µM; further: nearly all actives have a fitted effect of over 60% in size; further: potency means the concentration at half of the fitted maximal effect
Method in brief: (§1)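 Luminescence from CellTiter-Glo, read 10 min after addition at room temperature, reported viability following a 72 hr, 37 degree celsius treatment with NPC or MIPE compounds in titration; values normalized to plate controls.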

C33A = experiment: Primary qHTS to identify gynecologic anti-cancer compounds using libraries of approved drugs and bioactive compounds (AID 1345084); settings: Gynecologic cancer cell panel viability, ATPlite luminescence, 48 h; series mostly up to 57.5 µM; further: nearly all actives have a fitted effect of over 55% in size; further: potency means the concentration at half of the fitted maximal effect
Method in brief: (§2)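 Cells, 1,000 per well, plated 16 h, then exposed 48 h at 37 C to compounds. Viability by ATPlite luminescence after 15 min at room temperature.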

CAOV3 = experiment: as above; settings: Gynecologic cancer cell panel viability, ATPlite luminescence, 48 h; series mostly up to 57.5 µM
Method in brief: as §2

CASKI = experiment: as above; settings: Gynecologic cancer cell panel viability, ATPlite luminescence, 48 h; series mostly up to 57.5 µM
Method in brief: as §2

Es-2 = experiment: as above; settings: Gynecologic cancer cell panel viability, ATPlite luminescence, 48 h; series mostly up to 57.5 µM
Method in brief: as §2

HeLa = experiment: as above; settings: Gynecologic cancer cell panel viability, ATPlite luminescence, 48 h; series mostly up to 57.5 µM
Method in brief: as §2

JEG-3 = experiment: as above; settings: Gynecologic cancer cell panel viability, ATPlite luminescence, 48 h; series mostly up to 57.5 µM
Method in brief: as §2

OV90 = experiment: as above; settings: Gynecologic cancer cell panel viability, ATPlite luminescence, 48 h; series mostly up to 57.5 µM
Method in brief: as §2

PA-1 = experiment: as above; settings: Gynecologic cancer cell panel viability, ATPlite luminescence, 48 h; series mostly up to 57.5 µM
Method in brief: as §2

Tov-21-G = experiment: as above; settings: Gynecologic cancer cell panel viability, ATPlite luminescence, 48 h; series mostly up to 57.5 µM
Method in brief: as §2

Tov112D = experiment: as above; settings: Gynecologic cancer cell panel viability, ATPlite luminescence, 48 h; series mostly up to 57.5 µM
Method in brief: as §2

[1] = Drug repurposing screens with cells derived from glioblastoma tumor samples (AID 1345199); settings: GBM patient neurospheres viability, ATP luminescence, 48 h; for Potency: tumour line A; further: potency means the concentration at half of the fitted maximal effect; on activity, negative = cell killing: on the % scale 0 is the no-effect control and ±100 the full control effect; on all read-outs here: nearly all actives have a fitted effect of over 40% in size
Method in brief: (§3)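 Primary testing used CD133+ neurospheres from four GBM patients, seven concentrations, 48 h exposure and ATP-based viability; confirmation added three slower-growing patient lines.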

[2] = molecular target: Nuclear receptor subfamily 1 group I member 2 (Rattus norvegicus) (UniProt Q9R1A7); experiment: qHTS assay for small molecule activators of the rat pregnane X receptor (rPXR) signaling pathway (AID 651751; call rule not given here; further: 0% is about no effect); settings: rPXR reporter cells, luciferase (One-Glo), 24 h
Sequence of Nuclear receptor subfamily 1 group I member 2 (Rattus norvegicus) (Q9R1A7 whole entry, looked up): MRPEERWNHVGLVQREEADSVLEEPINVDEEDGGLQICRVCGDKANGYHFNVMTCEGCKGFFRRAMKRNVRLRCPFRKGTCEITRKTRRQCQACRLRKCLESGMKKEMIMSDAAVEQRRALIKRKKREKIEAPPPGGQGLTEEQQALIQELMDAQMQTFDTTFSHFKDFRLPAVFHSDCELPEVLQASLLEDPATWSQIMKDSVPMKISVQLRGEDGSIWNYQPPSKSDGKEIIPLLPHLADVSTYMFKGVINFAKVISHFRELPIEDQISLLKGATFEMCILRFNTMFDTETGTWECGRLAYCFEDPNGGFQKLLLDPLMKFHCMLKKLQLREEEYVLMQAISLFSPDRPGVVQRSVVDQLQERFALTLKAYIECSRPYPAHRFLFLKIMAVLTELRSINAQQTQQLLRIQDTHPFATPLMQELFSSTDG

Hek293T = experiment: Primary qHTS to identify gynecologic anti-cancer compounds using libraries of approved drugs and bioactive compounds (AID 1345084); settings: Gynecologic cancer cell panel viability, ATPlite luminescence, 48 h, control line for the selectivity index; series mostly up to 57.5 µM; further: nearly all actives have a fitted effect of over 55% in size; further: potency means the concentration at half of the fitted maximal effect
Method in brief: as §2

SKOV3 = experiment: as above; settings: Gynecologic cancer cell panel viability, ATPlite luminescence, 48 h; series mostly up to 57.5 µM
Method in brief: as §2

WaGa = experiment: qHTS assay to identify novel small-molecules to repurpose for Merkel cell carcinoma treatment (AID 1296009); settings: MCC and control cell lines, CellTiter-Glo viability, 72 h; series mostly up to 46 µM; further: nearly all actives have a fitted effect of over 60% in size; further: potency means the concentration at half of the fitted maximal effect
Method in brief: as §1

astro = experiment: Drug repurposing screens with cells derived from glioblastoma tumor samples (AID 1345199); settings: viability, ATP luminescence, 48 h; series mostly up to 45.9 µM; further: nearly all actives have a fitted effect of over 40% in size; further: potency means the concentration at half of the fitted maximal effect; on activity, negative = cell killing: on the % scale 0 is the no-effect control and ±100 the full control effect
Method in brief: as §3

UISO = experiment: qHTS assay to identify novel small-molecules to repurpose for Merkel cell carcinoma treatment (AID 1296009); settings: MCC and control cell lines, CellTiter-Glo viability, 72 h; series mostly up to 46 µM; further: nearly all actives have a fitted effect of over 60% in size; further: potency means the concentration at half of the fitted maximal effect
Method in brief: as §1

NIH3T3 = experiment: as above; settings: MCC and control cell lines, CellTiter-Glo viability, 72 h; at 44.8 µM (top of the series) unless noted
Method in brief: as §1

[3] = at 45.9 µM (top of the series), tumour line B
[4] = at 108 µM (top of the series), tumour line B
[5] = at 108 µM (top of the series), tumour line D
[6] = at 91.6 µM (top of the series), tumour line B
[7] = at 91.6 µM (top of the series), tumour line D

N#Cc1nn(-c2c(Cl)cc(C(F)(F)F)cc2Cl)c(N)c1S(=O)C(F)(F)F (stereo not drawn)
active: Potency (MKL-2) 23.7 µM
inactive: Potency (C33A) | Potency (CAOV3) | Potency (CASKI) | Potency (Es-2) | Potency (HeLa) | Potency (JEG-3) | Potency (OV90) | Potency (PA-1) | Potency (Tov-21-G) | Potency (Tov112D) | activity, negative = cell killing [1, 3] -25.5% | max response [2] -15%

CNC(=O)Oc1cccc2ccccc12
inactive: Potency (C33A) | Potency (CAOV3) | Potency (CASKI) | Potency (Es-2) | Potency (HeLa) | Potency (Hek293T) | Potency (JEG-3) | Potency (PA-1) | Potency (SKOV3) | Potency (Tov-21-G) | Potency (Tov112D) | max response [2] 5.05% and 2.44%
active: Potency [1] 35.5 µM

C[C@]12Cc3nonc3C[C@@H]1CC[C@@H]1[C@@H]2CC[C@@]2(C)[C@H]1CC[C@]2(C)O
inactive: Potency (C33A) | Potency (CAOV3) | Potency (CASKI) | Potency (Es-2) | Potency (Hek293T) | Potency (JEG-3) | Potency (OV90) | Potency (SKOV3) | Potency (Tov-21-G) | Potency (Tov112D) | activity, negative = cell killing [1, 3] -26.1%
active: Potency (WaGa) 18.8 µM | Potency (HeLa) 2.82 µM | Potency [1] 12.6 µM

CCc1cc(OC)c(C[C@H](C)N)cc1OC
active: Potency [1] 31.6 µM
inactive: Potency (MKL-2) | Potency (WaGa) | Potency (C33A) | Potency (CAOV3) | Potency (CASKI) | Potency (Es-2) | Potency (HeLa) | Potency (Hek293T) | Potency (JEG-3) | Potency (PA-1) | Potency (SKOV3) | Potency (Tov-21-G) | Potency (Tov112D) | activity, negative = cell killing [1, 4] -24.5% | activity, negative = cell killing [1, 5] -14.6% | Potency (astro)

CC[C@]1(O)CC[C@H]2[C@@H]3CCC4=CCCC[C@@H]4[C@H]3CC[C@@]21C
active: Potency [1] 10 µM
inactive: Potency (MKL-2) | Potency (WaGa) | Potency (CASKI) | Potency (JEG-3) | activity, negative = cell killing [1, 3] -25.8%

CN(C)CCc1c[nH]c2cccc(O)c12
inactive: Potency (MKL-2) | Potency (C33A) | Potency (CAOV3) | Potency (CASKI) | Potency (Es-2) | Potency (HeLa) | Potency (Hek293T) | Potency (JEG-3) | Potency (OV90) | Potency (PA-1) | Potency (Tov-21-G) | Potency (Tov112D) | activity, negative = cell killing [1, 6] -8.47% | activity, negative = cell killing [1, 7] -23.4% | Potency (astro)

C[C@H](CN1CCOCC1)C(C(=O)N1CCCC1)(c1ccccc1)c1ccccc1
active: Potency [1] 35.5 µM
inactive: Potency (MKL-2) | Potency (C33A) | Potency (CAOV3) | Potency (CASKI) | Potency (Es-2) | Potency (HeLa) | Potency (Hek293T) | Potency (JEG-3) | Potency (PA-1) | Potency (SKOV3) | Potency (Tov-21-G) | Potency (Tov112D) | activity, negative = cell killing [1, 4] -15.2% | activity, negative = cell killing [1, 5] -29.8% | Potency (astro)

CNC(C)Cc1ccc2c(c1)OCO2 (stereo not drawn)
active: Potency [1] 50.1 µM
inactive: Potency (MKL-2) | Potency (C33A) | Potency (CAOV3) | Potency (CASKI) | Potency (Es-2) | Potency (HeLa) | Potency (Hek293T) | Potency (JEG-3) | Potency (OV90) | Potency (PA-1) | Potency (SKOV3) | Potency (Tov-21-G) | Potency (Tov112D) | activity, negative = cell killing [1, 4] 0.451% | activity, negative = cell killing [1, 5] -9% | Potency (astro)

CC#C[C@]1(O)CC[C@H]2[C@@H]3C[C@H](C)C4=CC(=O)CC[C@]4(C)[C@H]3CC[C@@]21C
active: Potency (HeLa) 6.31 µM | Potency (PA-1) 25.1 µM
inactive: Potency (UISO) | Potency (C33A) | Potency (CAOV3) | Potency (CASKI) | Potency (Es-2) | Potency (Hek293T) | Potency (Tov-21-G) | Potency (Tov112D)

COc1ccc2[nH]cc(CCN(C(C)C)C(C)C)c2c1
inactive: Potency (UISO) | Potency (WaGa) | Potency (C33A) | Potency (CASKI) | Potency (Es-2) | Potency (HeLa) | Potency (Hek293T) | Potency (JEG-3) | Potency (OV90) | Potency (PA-1) | Potency (SKOV3) | Potency (Tov-21-G) | Potency (Tov112D) | activity, negative = cell killing [1, 4] -6.42% | activity, negative = cell killing [1, 5] -9.85% | Potency (astro)
active: Potency [1] 44.7 µM

CCO[C@H]1O[C@@H]2OC3(C)CC[C@H]4[C@H](C)CC[C@@H]([C@H]1C)[C@@]24OO3
active: Potency (WaGa) 18.8 µM
inactive: Potency (C33A) | Potency (CASKI) | Potency (Es-2) | Potency (HeLa) | Potency (JEG-3) | Potency (OV90) | Potency (PA-1) | Potency (SKOV3) | Potency (Tov-21-G) | Potency (Tov112D)

CC[C@H]1C[C@@H]2C[C@H]3c4[nH]c5ccc(OC)cc5c4CCN(C2)[C@@H]13
inactive: Potency (C33A) | Potency (CAOV3) | Potency (CASKI) | Potency (Es-2) | Potency (HeLa) | Potency (Hek293T) | Potency (JEG-3) | Potency (SKOV3) | Potency (Tov-21-G) | Potency (Tov112D) | Potency (astro)
active: Potency (WaGa) 42.4 µM | Potency (OV90) 31.6 µM

CN(C)CCc1c[nH]c2ccc(O)cc12
inactive: outcome (NIH3T3) inactive [at 92 µM] | Potency (C33A) | Potency (CASKI) | Potency (Es-2) | Potency (HeLa) | Potency (Hek293T) | Potency (JEG-3) | Potency (OV90) | Potency (PA-1) | Potency (SKOV3) | Potency (Tov-21-G) | Potency (Tov112D) | activity, negative = cell killing [1, 6] -5.09% | activity, negative = cell killing [1, 7] -23.3% | Potency (astro)
active: Potency (UISO) 53.4 µM

CCCN(CCC)CCc1c[nH]c2ccccc12
inactive: Potency (MKL-2) | Potency (WaGa) | Potency (C33A) | Potency (CAOV3) | Potency (CASKI) | Potency (Es-2) | Potency (HeLa) | Potency (Hek293T) | Potency (JEG-3) | Potency (Tov-21-G) | Potency (Tov112D) | activity, negative = cell killing [1, 6] -11.3% | activity, negative = cell killing [1, 7] -14% | Potency (astro)
active: Potency [1] 25.1 µM
